The values below come from PubChem BioAssay (NCI).

The panel holds about 83,000 compounds, 20% with a hit somewhere; the sample as a whole holds those more often.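 Cells were grown in 96-well plates and exposed to the test compound at a single concentration for 48 hours; results are reported as percent growth, with values below 10 considered active.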 Active and inactive are the calls of the source.

The test system of the assay is KM12 colon. Description: NCI-60 one-dose screen, 48 h (100 = growth as untreated, 0 = no growth, -100 = all killed). The note with it: 10 µM unless noted.
Regarding `CCC1C(=O)COC1=O` (stereo unspecified), the growth was 101% (inactive).
Turning to `C=C(C)[C@@H]1CC[C@]2(C)[C@H](CC=C3[C@@H]4CC(C)(C)CC[C@]4(C(=O)OC)CC[C@]32C)[C@@]1(C)CC/C(N)=N/O`, the growth is 61% (inactive).
Regarding `O=C(/C=C/c1cccc2ccccc12)Nc1ncc(Cc2ccccc2)s1`, the growth is 15.8% (inactive).
Regarding `N#Cc1c(-c2ccc(O)cc2)c2c(N)nn(-c3ccccc3)c2[nH]c1=O`, the growth was 102% (inactive).
As to `COc1ccc(-c2c(-c3nc4ccc(N5CCOCC5)cc4[nH]3)[nH]c(C)c2C(C)=O)cc1`, the growth was 46.5% (inactive).
As for `c1ccc(-c2nc(Nc3ccc(-c4nc5ccccc5[nH]4)cc3)nc(N3CCOCC3)n2)cc1`, the growth is -76.6% (active).
As for `Cc1cc2nc3c4cc(Cl)ccc4n(CCN(C)C)c3nc2cc1C`, the figure is 19.1% (inactive).
Consider `Cc1cc(N2CCOCC2)nc(N(CCCNc2ccnc3cc(Cl)ccc23)Cc2ccco2)n1`, for which the growth is 33.3% (inactive).
The figure for `Cc1cc(N(CCNc2ccnc3cc(Cl)ccc23)Cc2ccco2)nc(Cl)n1` is 26.5% (inactive); for `COc1ccc(/C=C/C(=O)NCCO)cc1` it is 103% (inactive).
Regarding `O=C1NC(c2ccc(Cl)c(Cl)c2)=C/C1=C\c1ccccc1`, the growth was 89.2% (inactive).
With `N#C/C(=C\c1ccc(-c2ccccc2)o1)c1nc(-c2ccco2)cs1`, the growth was 48.1% (inactive).
Turning to `C=C1C(=O)O[C@H]2[C@H]1CC/C(COC(=O)NCc1c[nH]c3ccccc13)=C\CC[C@@]1(C)O[C@@H]21`, the growth is 96.9% (inactive).
On to `Cn1cc(-c2csc(-c3cn(CCN)c4ccccc34)n2)c2cccnc21`, for which the growth is 46.3% (inactive).
As for `C=C(C)[C@@H]1CC[C@]2(C)[C@H](CC[C@@H]3[C@H]4[C@H]5OC[C@@]4(CCC5(C)C)CC[C@]32C)[C@@]1(C)CCCN`, the figure is 23.9% (inactive); as for `CC[C@]12C=CCN3CC[C@@]4(c5cc([C@H]6CCC(=O)N6)c(OC)cc5N(C)[C@H]4[C@@](O)(C(=O)OC)[C@@H]1OC(C)=O)[C@@H]32`, 111% [2.5 µM] (inactive).
As for `COc1cc2c(cc1-c1c(C)noc1C)ncc1nc(C3CCCCC3)n([C@@H](C)COC(F)F)c12`, the growth is 35.9% (inactive).
Turning to `COc1ccc(/C=C(\C#N)c2cc3ccccc3n2S(C)(=O)=O)cc1`, the growth was 69% (inactive).
The figure for `CCc1cccc(CC)c1NC(=O)c1sc2nc3c(cc2c1N)CCCC3` is 70% (inactive); for `O=C1CCC/C=C\C[C@H]2C=C(Cl)C(=O)/C2=C/C[C@H](CCCCC(F)(F)F)OC(=O)CCC/C=C\C[C@H]2C=C(Cl)C(=O)/C2=C/C[C@H](CCCCC(F)(F)F)O1` it is -60.3% [7.5 µM] (active).
The figure for `COc1cc(-c2cc3ncccc3c3nc(N)c4cccnc4c23)cc(OC)c1OC` is 30.8% (inactive); for `COC(=O)[C@]12CC[C@@H](C)[C@H](C)[C@@H]1C1=CC[C@@H]3[C@@]4(C)C[C@@H](OC(C)=O)[C@H](O)[C@@](C)(CO)[C@@H]4[C@H](O)C[C@@]3(C)[C@]1(C)CC2` it is -84.2% (active); for `Cc1ccc(N(CC(=O)Nc2ccc(S(=O)(=O)NC3CCN(C)CC3)cc2)S(=O)(=O)c2ccc(Cl)cc2)cc1` it is 61.2% (inactive).
For the compound `N#CC1=C(N)Oc2ccc3ccccc3c2C1c1ccccc1` (stereo unspecified), the growth was 24.5% (inactive).
As for `COc1ccc(C(=O)/C=C/c2cc(-c3cc(OC)c(OC)c(OC)c3)n[nH]2)cc1OC`, the figure is -86.7% (active).
Consider `Cn1c(/C(C#N)=C/c2ccc3ccccc3c2)cc2ccccc21`, for which the growth is 15.1% (inactive).
